“And” between values parts separate entries of the source, which are not always exact repeats. Identical values can stand only once. Inconclusive results are not listed. Entries that show only a call come without a potency. The source made the active and inactive calls. The call rests on the fitted dose curve.
assay: Cytotoxicity counterscreen for inhibitors of SARS-CoV-2 cell entry (AID 1645845); details: cell viability (SARS-CoV-2 entry assay cells); series mostly up to 57.1 µM; further: nearly all actives have a fitted effect of over 50% in size
How it was run: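 48 h compound treatment (after 1 h preincubation), HEK293-ACE2 cells, 37 C/5% CO2; ATP luminescence endpoint; normalized to cell wells and media blanks.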
Potency means the concentration at half of the fitted maximal effect.

| Structure (SMILES) | Potency |
| --- | --- |
| C[C@H]1NCc2cc(-c3ccc4c(=O)c(C(=O)O)cn(C5CC5)c4c3OC(F)F)ccc21 | inactive |
| C=C1C[C@H]2[C@@H]3C=C(C)C4=CC(=O)CC[C@]4(C)[C@H]3CC[C@]2(C)[C@@]1(OC(C)=O)C(C)=O | inactive |
| C[N+](C)(C)CCCCCCCCCC[N+](C)(C)C | inactive |
| C#CC1(O)CC[C@H]2[C@@H]3CCC4=CCCC[C@@H]4[C@H]3CC[C@@]21C (some centres not stated) | inactive |
| NC(=O)CCCCC1CCSS1 (configuration not stated) | inactive |
| C[C@]12CC[C@@H]3c4ccc(O)cc4CC[C@H]3[C@@H]1CCC2=O | inactive |
| O=C1OC(c2ccc(O)cc2)(c2ccc(O)cc2)c2ccccc21 | inactive |
| CCN(CC)CCNC(C(=O)OCCC(C)C)c1ccccc1 (configuration not stated) | inactive |
| CC(C)c1cc2c(cc1S(=O)(=O)O)[C@@]1(C)CCC[C@@](C)(C(=O)O)[C@@H]1CC2 | inactive |
| CCCCCCc1ccc(O)cc1O | inactive |
| COC(=O)C1=C(C)NC(C)=C(C(=O)OCCCN2CCC(c3ccccc3)(c3ccccc3)CC2)C1c1cccc([N+](=O)[O-])c1 (configuration not stated) | 28.2 µM (active) |
| O=C(CCCN1CCN(c2ccccn2)CC1)c1ccc(F)cc1 | inactive |
| CCCCN(CCN(CCCC)C(=O)N1CCOCC1)C(=O)N1CCOCC1 | inactive |
| CC(C(O)c1ccc(O)cc1)N1CCC(Cc2ccccc2)CC1 (configuration not stated) | inactive |
| CN1CCCN=C1/C=C/c1cccs1 | inactive |
| COCCc1ccc(OCC(O)CNC(C)C)cc1 (configuration not stated) | inactive |
| C[N+]1(C)CCC(=C(c2ccccc2)c2ccccc2)CC1 | inactive |
| O=C1C(c2[nH]c3ccccc3c2O)=Nc2ccccc21 | inactive |

assay: Primary qHTS to identify inhibitors of SARS-CoV-2 cell entry (AID 1645846); details: SARS-CoV-2 pseudovirus cell entry assay, luminescence; activity change, negative = inhibition: at 57.1 µM (top of the series) unless noted; series mostly up to 57.1 µM; further: nearly all actives have a fitted effect of over 45% in size
How it was run: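 HEK293 cells stably expressing human ACE2, pre-treated 1 h with compound, then infected with MLV particles pseudotyped with Wuhan-Hu-1 spike (C-terminal 19-aa truncation). Luciferase luminescence after 48 h at 37 °C, normalised to spike PP and bald PP.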

| Structure (SMILES) | Potency | activity change, negative = inhibition |
| --- | --- | --- |
| CCCCCCCCCCCCCCCC[N+](C)(C)Cc1ccccc1 | 17.8 µM (active) | – |
| CN(C)CCN(Cc1cccs1)c1ccccn1 | – | -3.24% |
| CCC(C(=O)OCCN1CCOC(c2ccccc2)C1C)c1ccccc1 (configuration not stated) | – | -21.8% |
| COc1ccc2c(c1OC)C(=O)O[C@@H]2[C@H]1c2c(cc3c(c2OC)OCO3)CCN1C | – | -12.9% |
| O=C1c2cccc(O)c2C(=O)c2c(O)cccc21 | inactive | – |
| CCOc1ccc2nc(S(N)(=O)=O)sc2c1 | inactive | – |
| NCCc1ccc(O)c(O)c1 | – | -18% and -6.68% |
| CC(=O)Oc1ccc(C(c2ccc(OC(C)=O)cc2)c2ccccn2)cc1 | inactive | – |
| CC(C)N=C(N)/N=C(\N)Nc1ccc(Cl)cc1 | inactive | – |
| C/C=C/c1ccc(O)c(OC)c1 | – | -1.3% |
| Cc1cccc(C)c1NC(=O)C(C)N (configuration not stated) | – | 4.4% |
| Cc1cc(C)c(/C=C2\C(=O)Nc3ccccc32)[nH]1 | – | -6.25% |
| CCN(CC)C(=O)N1CCN(C)CC1 | – | -24.4% |
| CN1CCN(c2c(F)cc3c(=O)c(C(=O)O)cn(CCF)c3c2F)CC1 | – | 2.09% |
| N#Cc1cc(NC(=O)C(=O)O)c(Cl)c(NC(=O)C(=O)O)c1 | – | 1.2% |
| Cc1cc(O)c(C(C)C)cc1Cl | inactive | – |
| COc1ccc(CN(CCN(C)C)c2ncccn2)cc1 | – | -19.5% |
| Cc1ccc(O)cc1 | – | -24.6% |
| C[C@H](O)C(=O)Nc1c(I)c(C(=O)NC(CO)CO)c(I)c(C(=O)NC(CO)CO)c1I | – | 4.46% |
| CNC(=O)c1cnn(-c2nc(N)c3ncn([C@@H]4O[C@H](CO)[C@@H](O)[C@H]4O)c3n2)c1 | inactive | – |

| Structure (SMILES) | Potency | activity change, negative = inhibition |
| --- | --- | --- |
| NS(=O)(=O)c1ccc(N2CCCCS2(=O)=O)cc1 | inactive | – |
| C[C@H]1NCc2cc(-c3ccc4c(=O)c(C(=O)O)cn(C5CC5)c4c3OC(F)F)ccc21 | – | -12.7% [at 27.1 µM] |
| C=C1C[C@H]2[C@@H]3C=C(C)C4=CC(=O)CC[C@]4(C)[C@H]3CC[C@]2(C)[C@@]1(OC(C)=O)C(C)=O | – | 2.39% |
| C[N+](C)(C)CCCCCCCCCC[N+](C)(C)C | – | -5.17% |
| C#CC1(O)CC[C@H]2[C@@H]3CCC4=CCCC[C@@H]4[C@H]3CC[C@@]21C (some centres not stated) | inactive | – |
| NC(=O)CCCCC1CCSS1 (configuration not stated) | inactive | – |
| C[C@]12CC[C@@H]3c4ccc(O)cc4CC[C@H]3[C@@H]1CCC2=O | inactive | – |
| O=C1OC(c2ccc(O)cc2)(c2ccc(O)cc2)c2ccccc21 | inactive | – |
| CCN(CC)CCNC(C(=O)OCCC(C)C)c1ccccc1 (configuration not stated) | – | -14.1% |
| CC(C)c1cc2c(cc1S(=O)(=O)O)[C@@]1(C)CCC[C@@](C)(C(=O)O)[C@@H]1CC2 | – | -22.9% |
| CCCCCCc1ccc(O)cc1O | – | -11.8% |
| COC(=O)C1=C(C)NC(C)=C(C(=O)OCCCN2CCC(c3ccccc3)(c3ccccc3)CC2)C1c1cccc([N+](=O)[O-])c1 (configuration not stated) | 8.91 µM (active) | – |
| O=C(CCCN1CCN(c2ccccn2)CC1)c1ccc(F)cc1 | – | -24.8% |
| CCCCN(CCN(CCCC)C(=O)N1CCOCC1)C(=O)N1CCOCC1 | inactive | – |
| CC(C(O)c1ccc(O)cc1)N1CCC(Cc2ccccc2)CC1 (configuration not stated) | – | -24.3% |
| CN1CCCN=C1/C=C/c1cccs1 | – | -29.2% |
| COCCc1ccc(OCC(O)CNC(C)C)cc1 (configuration not stated) | – | -1.24% |
| C[N+]1(C)CCC(=C(c2ccccc2)c2ccccc2)CC1 | – | -5.21% |
| O=C1C(c2[nH]c3ccccc3c2O)=Nc2ccccc21 | – | -0.955% |
